Reference: PubChem BioAssay (NCI)
Values joined by “and” are separate entries in the source; they are usually repeats but may differ in a detail not shown here. Equal values may be shown once. The panel holds about 83,000 compounds, 20% with a hit somewhere; the sample as a whole holds those more often.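 Assay: single dose, 48 h. Readout: percent growth (0 = no net growth; negative = cell death). Active: <10.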 Active and inactive are the calls of the source.

Each compound was assayed on HCT-15 colon (assay: NCI-60 one-dose screen, 48 h (100 = growth as untreated, 0 = no growth, -100 = all killed)). Settings: 0.0025 µM.
Description: Growth inhibition of the HCT-15 human tumor cell line is measured as a screen for anti-cancer activity. Cells are grown in 96 well plates and exposed to the test compound for 48 hours. Compounds are tested at a single concentration, which is 10^-5 M for most compounds. The reported endpoint is percent growth (GI% or GIPRCNT), where numbers from 0 - 100% represent growth inhibition, and numbers from -100% - 0 represent cell death. For example, a value of 40 represents 60% growth inhibition. A value of 0 means no net growth occurred over the course of the experiment. A value of -40 indicates 40% of cells at the beginning of the experiment died by the end of the experiment. A value of -100 means all cells are dead at the end of the experiment.
NCI-60 Human Tumor Cell Lines Screen was performed using the standard one-dose NCI protocol, which is described in more detail at https://dtp.cancer.gov/discovery_development/nci-60/default.htm.
Compounds with GIPRCNT values below 10 were considered active. Activity score was based on GIPRCNT using the following formula: […]
Score is 0 for GIPRCNT values of 100 or above, 50 for GIPRCNT values of 0, and 100 for GIPRCNT values of -100.

| SMILES | growth |
| --- | --- |
| COc1cccc2c1C(=O)c1c(O)c3c(c(O)c1C2=O)C[C@@](O)(C(=O)CO)C[C@@H]3OC1CC(N)C(O)C(C)O1 (stereo not given in full) | 99.2% (inactive) |

Same assay, conditions: 1 µM

| SMILES | growth |
| --- | --- |
| COc1cccc2c1C(=O)c1c(O)c3c(c(O)c1C2=O)C[C@@](O)(C(=O)CO)C[C@@H]3OC1CC(N)C(O)C(C)O1 (stereo not given in full) | 81.9% (inactive) |

Same assay, conditions: 2.5 µM

| SMILES | growth |
| --- | --- |
| COc1cccc2c1C(=O)c1c(O)c3c(c(O)c1C2=O)C[C@@](O)(C(=O)CO)C[C@@H]3OC1CC(N)C(O)C(C)O1 (stereo not given in full) | 70.2% (inactive) |

Same assay, conditions: 10 µM

| SMILES | growth |
| --- | --- |
| O=C1C=C(O)c2ccccc2C1=O.[Ag] | 88.2% (inactive) |
| CO[C@H](C(=O)[C@@H](O)[C@@H](C)O)[C@@H]1Cc2cc3cc(OC4CC(OC5CC(O)C(O)C(C)O5)C(O)C(C)O4)c(C)c(O)c3c(O)c2C(=O)[C@H]1OC1CC(OC2CC(OC3CC(C)(O)C(O)C(C)O3)C(O)C(C)O2)C(O)C(C)O1 (stereo not given in full) | 6.74% (active) |
| COC1OCC(O)C(O)C1O (stereo not given) | 98.5% (inactive) |
| COC(=O)C1=COC(C)C2C[n+]3ccc4c([nH]c5ccccc54)c3CC12 (stereo not given) | 104% (inactive) and 101% (inactive) |
| NNc1ccc2ccccc2c1 | 91.2% (inactive) and 97% (inactive) |
| O=[N+]([O-])C1=C(c2ccccc2)SC=C(c2ccccc2)S1 | 58.7% (inactive) |
| O=C(Nc1ccc(C(=O)O)c(O)c1)c1ccccc1 | 104% (inactive) and 99% (inactive) |
| Oc1ccc(N=Nc2ccccn2)c(O)c1 | 30.5% (inactive) |
| CS(=O)(=O)OC1CC(n2ccc(=O)[nH]c2=O)OC1COC(c1ccccc1)(c1ccccc1)c1ccccc1 (stereo not given) | 93.7% (inactive) |
| O=C(C(=Cc1ccccc1)C(=O)c1ccccc1)c1ccccc1 | 28.1% (inactive) and 88.8% (inactive) |
| Cc1cc(NS(=O)(=O)c2ccc(N=Nc3cc(N=Nc4ccc(S(=O)(=O)Nc5cc(C)nc(C)n5)cc4)c4c(NC(=O)C(Cl)Cl)cccc4c3OC(=O)C(Cl)Cl)cc2)nc(C)n1 (tested in a mixture with another compound) | 88.8% (inactive) and 84.2% (inactive) |
| CCCCCCCCCCCCSC(=NC)NC | -25.5% (active) and -28.8% (active) |
| O=C(O)COc1ccc(OCC(=O)O)cc1 | 71.7% (inactive) |
| CN(C)C(=S)SC(=S)N(C)C | 87.5% (inactive) and 95.5% (inactive) |
| CSC1SCC2C(=O)N(C)C(C(C)C)C(=O)OCC(NC(=O)c3cnc4ccccc4n3)C(=O)NC(C)C(=O)N(C)C1C(=O)N(C)C(C(C)C)C(=O)OCC(NC(=O)c1cnc3ccccc3n1)C(=O)NC(C)C(=O)N2C (stereo not given) | 4.08% (active) |
| CCN(CC)c1ccc(NC(C(=O)c2ccccc2)c2ccccc2)cc1 (stereo not given) | -16.4% (active) |
| CCC(C)(C)c1cc(O)c(C(C)(C)CC)cc1O | 43.8% (inactive) |
| OC(CN1CCCC2CCCCC21)c1cc2ccccc2c2ccccc12 (stereo not given) | 22.5% (inactive) |

| SMILES | growth |
| --- | --- |
| COc1cccc2c1C(=O)c1c(O)c3c(c(O)c1C2=O)C[C@@](O)(C(=O)CO)C[C@@H]3OC1CC(N)C(O)C(C)O1 (stereo not given in full) | 15.2% (inactive) |
| O=c1ccn(C2CC(O)C(COC(c3ccccc3)(c3ccccc3)c3ccccc3)O2)c(=O)[nH]1 (stereo not given) | 88.9% (inactive) |
| C[n+]1c2cc(N)ccc2cc2ccc(N)cc21 | 19.6% (inactive) [middle of 4 runs] |
| CCCCCCCCCCCC[N+](C)(C)Cc1ccccc1 | 90.8% (inactive) |
| OCC1OC(n2cnc3c(=S)nc[nH]c32)C(O)C1O (stereo not given) | 104% (inactive) and 55.5% (inactive) |
| CCCC1CCC(=C2C(=O)CCC2=O)O1 (stereo not given) | 105% (inactive) and 92% (inactive) |
| NC1=C(Cl)C(=O)c2ccccc2C1=O | 51% (inactive) |
| CCCCCCCCCCSC(=N)N | -4.11% (active) |
| COC(=O)C1C(O)C(C)C(O)C(C)C=C(C)C2=C3C(=C(C)C(=O)c4c(O)c(c(C)c(OC(C)=O)c43)NC(=O)C(C)=C/C=C\C(C)C(O)C(C)C1O)OCO2 (stereo not given) | 115% (inactive) |
| CC(C)(C)CC(C)(C)c1ccc(OCCO)cc1 | 99.8% (inactive) |
| COc1cccc2c1C(=O)c1c(O)c3c(c(O)c1C2=O)C[C@@](O)(C(C)=O)C[C@@H]3OC1CC(N)C(O)C(C)O1 (stereo not given in full) | 3.22% (active) |
| COc1ccc(CC(=O)c2ccc(O)cc2O)cc1 | 131% (inactive) |
| Nc1nc(=S)c2ncn(C3OC(CO)C(O)C3O)c2[nH]1 (stereo not given) | 107% (inactive) and 9.43% (active) |
| NNc1c2ccccc2nc2ccccc12 | 35.1% (inactive) |
| CC[N+](CC)=c1ccc2nc3c(cc(N)c4ccccc43)oc-2c1 | -54.6% (active) |
| NC(=O)SCC(=O)NNc1ccccc1 | 89.2% (inactive) |
| CCN1/C(=C/C=C/C=C/c2sc3ccccc3[n+]2CC)Sc2ccccc21 | -20.9% (active) |
| CCO/C=C1\SC(=S)N(c2cccc(O)c2)C1=O | 104% (inactive) |

Same assay, conditions: 100 µM

| SMILES | growth |
| --- | --- |
| O=c1ccn(C2CC(O)C(COC(c3ccccc3)(c3ccccc3)c3ccccc3)O2)c(=O)[nH]1 (stereo not given) | 33.4% (inactive) |
